Hit rate of the full screen: of about 31,000 sequences, about 1,400 (4.5%) were called active. The entries come from a sample that favours actives as a whole. A number with no mark means an inactive call.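 The calls were made as follows: active = median seed-adjusted z-score above 1 or below -1; inactive = the rest.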

A short description of the assay: Novel Modifiers of Survival Motor Neuron (SMN) Protein: Gene Identification via Genome-wide siRNA Screen.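 Also: luminescence tracks full-length SMN protein made from the SMN2 reporter.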 The note with it: HEK293T SMN2-luciferase reporter, siRNA knockdown, 72 h; actives lie on both sides. Put shortly: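 HEK293T cells stably expressing an SMN2 splicing/cDNA-luciferase reporter were reverse-transfected with a druggable-genome siRNA library and read by luminescence at 72 hours; hits defined by MAD score above 1.0 or below -1.0.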
GCAUGCUGUUAGCCGAUAATT against TOMM70A: the median seed-adjusted z-score was 0.0717.
As to CAGUUAUGAUUGGUGGAGATT against CDC42, the median seed-adjusted z-score is -0.0938.
For GCAGAUUUUGAGCAACUGATT against TRIM5 the value was 0.0758; for CGCGGUGCAUAUGAAGAUATT against PIGM, 1.36 (active); for GCCCGAAAGAGAAAGCGAATT against POU5F1, 0.0495.
Take GGAUGGGAACAACCCUGCATT against HMGN4: the median seed-adjusted z-score was -0.0471.
Consider GAACAUUUCCAAGUCUGUATT against YSK4, for which the median seed-adjusted z-score is -0.181.
As for UGAAAGGACUGGAGUCCAATT against OLFM1, the median seed-adjusted z-score was -0.103.
Consider CACUCGAAGCAGUUUGGAATT against SMS, for which the median seed-adjusted z-score is 0.186.
For CCUGAAACCUCAGAACUUATT against PFTK2, the median seed-adjusted z-score was -1.16 (active).
UCCAGCAAGUGGCCAAGAATT against DUPD1: the median seed-adjusted z-score was -0.406.
With GGAACAGUCAUGCUGGAUATT against SLC4A7 the figure was 0; with GCUCCUCGUUUGUAGAAGATT against SLIT3, -0.453.
For CCACCAAUGUAGUCUAUCATT against PAPSS2 the value was -0.201.
Take CCAAAUACAUCGCAUUAGATT against GTPBP4: the median seed-adjusted z-score was 1.01 (active).
With CCUCGACCUGGUCACUUUATT against TRMU the figure was 0.0312.
With CCGAAUCAUUAUGCACCAATT against OCLN the figure was 0.232; with GGUCAAUACACCUAAGAAATT against PRDX1, 0.288.
With CAAACAAUAUGAGAGUGUUTT against IL7 the figure was 0.253; with CGGUGACCAUAGUACAACATT against FOXK2, -0.348; with GAACUUGUCUUGCGCAAAATT against ZEB1, -0.163.
Consider GGAAGUAAAUGUUGUUUUATT against CCL11, for which the median seed-adjusted z-score was -0.221.
Turning to GGACCUACGUUGCAGUUCATT against SUZ12, the median seed-adjusted z-score was -1.65 (active).
For GGAGGUACGUGGAAAAGCATT against ORC3L the value was -0.254; for GUCUUGUAGAAAUCUCAGATT against RFC3, 0.733.
Turning to CAACAAGUGUAACGACGAUTT against SMPD3, the median seed-adjusted z-score was -0.0115.
For UCCCUUACAUGUCACCAAATT against ZMIZ2, the median seed-adjusted z-score is -0.27.
For ACCGAGAGAUGGUAUAUGATT against SUPT4H1 the value was -1.01 (active).
Consider GAGUGAUAUGAAACGGAAATT against NVL, for which the median seed-adjusted z-score was 0.701.
For CGUCAGAUCUGAACAAGAATT against CHST4 the value was 0.349; for CUGCUAGUCUGUCUCCAAATT against SPINK7, -0.409.
GCAGUAUGCAGAUUGUUCATT against FGL1: the median seed-adjusted z-score was -0.259.
With GGCCCGAGCUGAUUGACUATT against ACTN1 the figure was 0; with CGCCUUGAAUGGGAGCAAATT against C2, -0.0549.
Take CGAGAGCUCCAGAUCAUGATT against GSK3B: the median seed-adjusted z-score was -0.952.
With ACUCCUACAUGUACAUUCUTT against KCNE3 the figure was -1.33 (active); with GAAGUAAGUUUGUUGUAGATT against PGAP1, -0.272.
As for AGGACGGUGCAGUACAGAATT against ZBTB46, the median seed-adjusted z-score is 0.0546.
For GCCUUUCAGUCAUCGCGCATT against PLXND1 the value was -0.064; for CGACCGUGGUGACAUGAUUTT against LRP3, -1.05 (active); for GAUUGUCUUCGGUCUAUUATT against STAM, 0.
For GGGCAUCGCUAAACCCAAATT against LIF the value was 0.273; for GCAACUCCAUGUUUCAUAATT against PRMT1, -0.596; for CUGUUUGACUUCAUCGAGATT against COPG, 0.175.
With GCACCUUUAGGCGAAGGAATT against SENP6 the figure was -1.03 (active).
Take GCGAAAACAUGGAUGUUCUTT against HERC2: the median seed-adjusted z-score was 0.98.
For AGAUAAGCAUGGUGCCCAATT against BPI the value was 0; for GAAAGAGCCUGUUACCUAUTT against ACTR1A, 1.28 (active); for GCCUAUUAUGGAGAAAAGATT against HES1, -0.262.
With ACCCUGCUAUACUCCCUAUTT against MAPKAPK3 the figure was -0.506; with GGACUUAACGGUAUCCAAATT against PCDHB10, -0.09; with GCGACUGUCUCGACAGAUATT against HTT, -0.234.
With CAGUGUUCCUAUUAGAUGATT against LONP2 the figure was 1.52 (active); with GCAGAACAACGAGCACAGATT against CTSW, -0.342.
Take GGAAAUUACGGCUACAGAATT against AP1S3: the median seed-adjusted z-score was 0.153.
GCCUCAAUCUCUACUCGAATT against PCDHGA2: the median seed-adjusted z-score was -0.8.
On to GACUCUCUACCAUGGAUUUTT against SLC25A42, for which the median seed-adjusted z-score was -1.02 (active).
In the case of AGGUUUCAGUGGUUUGGAUTT against COL1A1, the median seed-adjusted z-score was 0.
Take GUACUGUAGAGAAAGCGUATT against ZNF606: the median seed-adjusted z-score is 0.118.
With GCUCAUUCCAGGUCAAUCATT against MLL3 the figure was -0.248; with GGAUGACGGUGUCUACUCATT against CLCA1, 0.015; with CAACAACUAUGACCCAGGATT against CHRNE, 0.349.
For GAGCUGACGUGUACUCAUATT against USP5 the value was 0.596.
With UGAUGGUUGUGACAAUUGUTT against SUPT4H1 the figure was -1.01 (active); with GGAACUGUUUAUAAGGGUATT against RAF1, 0; with GGCCCUUGGCCUUACUAUGTT against ACSM2B, -0.0401.
With GAACUUACCUUCAACUACATT against NSD1, the median seed-adjusted z-score is -0.372.
For GUAUGGACACCAUUAGUAATT against DTX3L the value was 0.0785.
With GCGAGAAUCUGUUAGUAAATT against PANK3 the figure was -0.185; with GGAGGUUUGUAGAAUAUGUTT against XYLT1, -0.274.
With GAGACUGUGCAGAUGUAUATT against ANGPT1 the figure was 0.289; with GACUCAUCGUGAUGAGAUUTT against SLC7A9, 0.194; with CAUUCUGACCGUGAACAAUTT against CTRB1, -0.214.
Turning to GACUCUGAGUAUAAAGUGATT against BARHL1, the median seed-adjusted z-score was 0.397.
For the sequence CAGAGUAUGUAAAUAGACATT against CAPRIN1, the median seed-adjusted z-score was 1.36 (active).
With CUUUUGAACAGAUCGAUGATT against EXO1 the figure was 0.547; with CAACAACAGGUAUGAGAUATT against ACCN2, -0.597.
On to AGGUGAUGCAGGACAGAAATT against COL18A1, for which the median seed-adjusted z-score was -0.441.
With GAUUCAUGCAUUGAUCACATT against UBE2Z the figure was 0.0572; with GUUAGGUAGUAGAAACAAATT against TCFL5, 1.52 (active).
For GCACCUCUCUGCUAACUGUTT against PGC the value was 0.884; for GCCUAUGACCUUCUACUUUTT against SLC31A1, 0.
Take CCGACACGCUCUACAAUAATT against BRUNOL6: the median seed-adjusted z-score is -0.542.
For GACCUAUGCAGUUCGAAAATT against SFRS1 the value was -1.66 (active); for GUUCCUUAUUGUUAAGGUATT against PCDHB10, -0.09.
With GAGACGAGGAGGAAACUUUTT against DDX27 the figure was -0.131; with CCAUAGCCCAAAUCAAGGATT against SIK2, 0.055; with GCUCGGAUAUGCUCCAGGATT against TMPRSS5, 1.25 (active).
With GGAAUACUCAGAUCGGGAATT against MAP3K3 the figure was -0.182.
As for GAGAGCAACUUAAAGACGATT against ST18, the median seed-adjusted z-score is 0.0762.
With CCACCAAAGUUCACCCUGATT against LMNA the figure was -0.409; with CCAGGUCUCGAAAACCAAATT against EN2, 0.319.
GCUACUAACAUUACUCCAATT against FOLH1: the median seed-adjusted z-score was 0.148.
With GAAACGAUGAAAUAAGAUATT against PTGS1 the figure was 0.0458; with CCUUCGAGCUGCUAUUAAUTT against TLR10, -0.363; with AACUCGCUGUUGUACCUGATT against CPSF1, 3.29 (active).
Consider CAACGAUGGUGUACUACAATT against ABCC9, for which the median seed-adjusted z-score was 0.376.
For GGAUUUCUCAUGGAAGUUUTT against CUTC the value was -0.377; for GGAAGUUCAUGCCUCUGGATT against UBA7, 2.41 (active).
With GCAAGGAUCAGUUUCCGGATT against RHOC the figure was -0.579; with AGAGAUCACCGAUUACAGATT against ISG20, 0.0209; with GGAGGCAUUUGAAGUUCCATT against FARP1, -0.487.
For GCUGCUCUGUUGAUGCUUATT against POMT1 the value was 0.327; for CAAUGUUUGUCUGGUCAUATT against ZDHHC2, 0.133.
As to GUCUUAGAAUGAGUAGCAATT against KCNMA1, the median seed-adjusted z-score is 0.
For AGAAAUGUCUUGUAGUGAATT against SYT14L the value was 0.2; for CGUCAUCACCCUCAACUAUTT against NLGN3, -0.0279; for CGCGCAACAUCGUCAAGUATT against LPHN1, -1.03 (active).

The record behind these values is PubChem BioAssay AID1347426 (Functional Genomics Laboratory (NCATS/FGL), 2020).
